MPTP inh: mitochondrial permeability transition pore inhibitors, primary screen, biochemical, isolated mouse mitochondria, absorbance; actives 1.4% (n = 360,000); inhibition, % at 10 µM; Ca2+ swelling absorbance, 30 min; AID 602449, 2012;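 active = inhibition of 50% or more, scaled per plate between neutral and stimulator controls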
Beta cell apopt: inhibitors of cytokine-induced beta cell apoptosis, primary screen, luminescence. INS-1E cytokine-induced death, ATP luminescence, 48 h; percent of positive-control rescue, neutral wells zero. protection from apoptosis, % (concentration not given with the values). actives 0.8% (n = 300,000);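 active = Every replicate reaches about 75%, or at least half do and their mean reaches it too, limit read from the data; inconclusive = At least half of replicates reach the limit but their mean does not; inactive = Under half of replicates reach the limit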;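 also: higher means more ATP so stronger rescue from cytokine killing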
CSC inhib: cancer stem cell viability inhibitors, primary screen, luminescence. inhibition, % at 7.5 µM. actives 1.1% (n = 300,000). cancer stem cell-like cells viability; in the data active = inhibition above about 75%; inconclusive = no clear call, values can overlap the other calls; tested in HMLE shEcad cells
Calb FLC: C. albicans growth inhibition with fluconazole, primary screen, CaCi-2 strain, Alamar Blue fluorescence; actives 0.57% (n = 300,000); growth inhibition, % (test concentration not listed); AID 1979, 2009; C. albicans CaCi-2 (fluconazole-resistant clinical isolate) + fluconazole, 48 h;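 active = growth inhibition above about 58% in most replicates, limit read from the data, passing the limit was not always enough; inconclusive = exactly half the replicates above a set limit; inactive = most replicates below a set limit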;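 also: all wells also contain fluconazole at 8 µg/ml as a sub-toxic cotreatment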
Mdm2 MdmX PPI: inhibitors of human Mdm2-MdmX association, primary screen, cell-based, luminescence, split luciferase, SaOS-2, uHTS; Protein Mdm4 (Homo sapiens) + E3 ubiquitin-protein ligase Mdm2 (Homo sapiens), …; SaOS-2 split-luciferase Mdm2/MdmX complementation; inhibition, % at 8 µM; actives 3% (n = 330,000); AID 485346, 2010;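 active = inhibition of at least 50% at 8 µM in the primary screen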
Target sequence (O15151 whole entry, looked up): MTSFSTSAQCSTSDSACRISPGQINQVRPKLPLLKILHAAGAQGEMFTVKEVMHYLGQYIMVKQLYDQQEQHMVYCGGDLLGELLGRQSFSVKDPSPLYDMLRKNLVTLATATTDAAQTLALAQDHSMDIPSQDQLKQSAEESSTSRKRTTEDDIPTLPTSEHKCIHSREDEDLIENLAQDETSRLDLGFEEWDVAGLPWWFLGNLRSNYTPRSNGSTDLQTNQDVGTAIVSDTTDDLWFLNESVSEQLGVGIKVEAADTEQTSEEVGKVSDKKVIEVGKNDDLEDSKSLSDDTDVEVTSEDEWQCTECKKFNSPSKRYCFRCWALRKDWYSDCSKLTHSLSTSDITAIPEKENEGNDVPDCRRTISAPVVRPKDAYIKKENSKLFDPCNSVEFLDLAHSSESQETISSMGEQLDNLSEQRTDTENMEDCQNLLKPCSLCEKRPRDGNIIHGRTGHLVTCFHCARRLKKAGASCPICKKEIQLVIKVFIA
Target sequence (Q00987 whole entry, looked up): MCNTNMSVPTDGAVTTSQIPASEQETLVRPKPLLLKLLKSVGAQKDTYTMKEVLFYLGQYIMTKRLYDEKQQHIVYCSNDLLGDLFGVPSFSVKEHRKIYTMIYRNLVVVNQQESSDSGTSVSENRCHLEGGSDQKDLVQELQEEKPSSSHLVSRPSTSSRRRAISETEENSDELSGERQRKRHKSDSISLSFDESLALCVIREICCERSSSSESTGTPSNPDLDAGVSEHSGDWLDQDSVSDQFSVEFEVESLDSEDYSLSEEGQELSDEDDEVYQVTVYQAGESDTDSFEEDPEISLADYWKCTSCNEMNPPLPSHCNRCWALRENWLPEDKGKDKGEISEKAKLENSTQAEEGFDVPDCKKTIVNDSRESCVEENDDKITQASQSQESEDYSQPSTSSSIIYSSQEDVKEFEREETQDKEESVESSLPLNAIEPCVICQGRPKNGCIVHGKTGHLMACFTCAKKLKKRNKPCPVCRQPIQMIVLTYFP
Mdm2-MdmX conf: Mdm2-MdmX complex disruptors, retested hits, confirmation, luminescence, single concentration; shares compounds with Mdm2 MdmX PPI; AID 489028, 2010; inhibition, % at 8 µM; Mdm2-MdmX binding, luminescent assay; actives 55% (n = 10,000); in the data active = inhibition above about 40%
FLuc counter: full-length luciferase signal inhibition, confirmation, counter-screen for Mdm2/MdmX interaction inhibitor project, cell-based, single concentration, SaOS-2; SaOS-2 full-length luciferase counterscreen, luminescence; shares compounds with Mdm2 MdmX PPI; AID 504607, 2011; inhibition, % at 8 µM; actives 77% (n = 6,200);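 active = mean inhibition at 8 µM reaching about 37%, which flags the compound as non-specific, limit read from the data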;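 also: p53-null SaOS-2 cells with luciferase driven by a doxycycline-inducible promoter; compound on cells about two nights before reading with doxycycline added after day one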
Large screens that a line does not name were inactive (follow-up assays come after a bar, where shown). Compounds with a hit are over-represented: about 4.8% of the library has one in this group of screens.

COc1cccc(Cn2c(-c3nonc3N)nc3ccccc32)c1	Mdm2 MdmX PPI 53.5 | Mdm2-MdmX conf 56.0 | FLuc counter 70.0
Cc1cc(C(=O)NCc2ccccc2F)c2ccccc2n1	none
CC(=O)c1ccc(OCC(=O)N2CCCC(Nc3ccc(C)c(C)c3)C2)cc1 (stereo not drawn)	none
COc1ccccc1NS(=O)(=O)c1ccc(N/N=C/c2c(C)nn(-c3ccccc3)c2N2CCCC2)c([N+](=O)[O-])c1	none
Clc1cccc(Cl)c1CSc1nnc(-c2ccncc2)s1	Mdm2 MdmX PPI 77.9 | Mdm2-MdmX conf inactive
O=C(CSc1nnc(-c2cccs2)o1)c1cccs1	none
O=[N+]([O-])c1ccc(-c2ccc(/C=N/c3c(-c4ccco4)nc4ccccn34)o2)c(Cl)c1	none (no result: MPTP inh, Beta cell apopt, CSC inhib, Mdm2 MdmX PPI)
O=C(CNC(=O)Cc1ccccc1)NCc1cccc(C(F)(F)F)c1	none (no result: CSC inhib)
CCOc1ccc(-c2cc(C(=O)NCCCn3ccnc3)c3cc(Br)ccc3n2)cc1	Beta cell apopt 108, Mdm2 MdmX PPI 100 | Mdm2-MdmX conf inactive
O=C(NC(NC1CCS(=O)(=O)C1)C(=O)c1cccs1)c1ccccc1 (stereo not drawn)	none (no result: MPTP inh)
CC(C)(C)NC(=O)C(c1ccc(-c2ccccc2)cc1)N(C[C@H]1CC[C@@H]([C@@H]2CC[C@H](CO)O2)O1)C(=O)c1ccc(-c2ccccc2)cc1 (stereo partly drawn)	Mdm2 MdmX PPI 88 (no result: Beta cell apopt, CSC inhib, Calb FLC) | Mdm2-MdmX conf 47 | FLuc counter 52
CCOc1cc(S(=O)(=O)NCCc2ccc(OC)c(OC)c2)c(OCC)cc1-n1cnnn1	none
CCOC(=O)[C@]12CCCC=C1N(Cc1ccc(Cl)cc1Cl)C(=O)[C@H](CC(=O)NCc1cccs1)C2	none (no result: Beta cell apopt, CSC inhib, Calb FLC, Mdm2 MdmX PPI)
Cc1ccc(N2C(=O)c3cccc4c(N)ccc(c34)C2=O)c2cccnc12	Mdm2 MdmX PPI 62 | Mdm2-MdmX conf 61 | FLuc counter 80
NC(c1csc(Nc2cnccn2)n1)c1ccccc1Cl (stereo not drawn)	none (no result: Beta cell apopt, CSC inhib, Calb FLC, Mdm2 MdmX PPI)
C=CCn1c(C)cc(C(=O)CSc2nc3ccccc3c(=O)[nH]2)c1C	none (no result: Calb FLC)
Cc1ccc(NC(=O)COc2ccccc2)cc1Cl	none
Cc1cccc(NC(=O)c2nc[nH]c2C(=O)NCCCCCCNC(=O)c2[nH]cnc2C(=O)Nc2cccc(C)c2)c1	Mdm2 MdmX PPI 70.7 (no result: Calb FLC) | Mdm2-MdmX conf inactive
Brc1cc2c(cc1CSc1ncccn1)OCO2	none
NC(=O)NC(CC(=O)NNC(=O)c1ccccn1)c1ccccc1Cl (stereo not drawn)	none (no result: Calb FLC)
CCCCS(=O)(=O)/C=C\C=C/S(=O)(=O)CCCC	Beta cell apopt 85.5, CSC inhib 110.7, Mdm2 MdmX PPI 93.7 | Mdm2-MdmX conf 98.8 | FLuc counter 51.1
C=C(C)C1Cc2c(C)nn(-c3nc(C)cc(C)n3)c2C1 (stereo not drawn)	Mdm2 MdmX PPI 55 | Mdm2-MdmX conf inactive
O=[N+]([O-])c1ccc(Cl)c(-c2ccc(/C=N/c3c(-c4ccco4)nc4ccccn34)o2)c1	Mdm2 MdmX PPI 66.1 | Mdm2-MdmX conf inactive
Cc1ccc(SCc2ccc(C(=O)N3CCCC3)cc2)cc1	none
Cc1ccc(S(=O)(=O)N=N/C=C2\C=CC=CN2O)cc1	none (no result: Beta cell apopt, CSC inhib, Calb FLC, Mdm2 MdmX PPI)
O=C(CN1C(=O)S/C(=C\C=C\c2ccccc2)C1=O)Nc1ccccc1C(=O)O	none
COc1cc(C(=O)NC(=S)Nc2ccc(NC(=O)c3ccco3)cc2)cc(OC)c1OC	Mdm2 MdmX PPI 54.3 | Mdm2-MdmX conf inactive
O=C(O)c1cccc(NC(=S)NC(=O)c2ccncc2)c1	Mdm2 MdmX PPI 53 | Mdm2-MdmX conf inactive
Cc1c(C(=O)NC(Cc2ccccc2)c2nc3ccccc3[nH]2)cccc1[N+](=O)[O-] (stereo not drawn)	none
COc1cc(C(=O)Nc2ccc3c(c2)ncn3C)cc(OC)c1OC	Mdm2 MdmX PPI 55 | Mdm2-MdmX conf 55 | FLuc counter 58
NNC(=O)C(=O)Nc1ccc(Cl)c(Cl)c1	none
O=C(CCN1C(=O)C2CC=CCC2C1=O)Nc1nc(-c2ccc(F)c(F)c2)cs1 (stereo not drawn)	none (no result: Calb FLC)
O=C(N/N=C/c1ccccn1)c1cc(-c2ccc(Br)cc2)nc2ccccc12	Mdm2 MdmX PPI 83.8 | Mdm2-MdmX conf inactive | FLuc counter 46.4
CCN1C(=O)[C@H]2[C@@H](c3ccc(-c4ccccc4)cc3)N[C@@](Cc3ccccc3)(C(=O)OC)[C@H]2C1=O	none
CCSc1nnc(-c2ccc(Cl)cc2)c2ccccc12	Calb FLC inconclusive
CC(C)c1ccc(CNc2ccc([N+](=O)[O-])cn2)cc1	none
COc1cccc(-n2nnnc2SCC(=O)Nc2ccc3c(c2)OCCO3)c1	Mdm2 MdmX PPI 79.2 (no result: Calb FLC) | Mdm2-MdmX conf inactive
COCCCn1c(SCc2ccccc2)nc2cc(OC)c(OC)cc2c1=N	none
S=C(NCc1ccc2[nH]c3c(c2c1)CCCC3)Nc1ccccc1Cl	Mdm2 MdmX PPI 64.2 (no result: CSC inhib) | Mdm2-MdmX conf inactive
CN(Cc1ccc(Cl)s1)C(=O)CN1C(=O)N(C)C2(CCCCC2)C1=O	none (no result: Beta cell apopt, CSC inhib, Calb FLC)
Cc1sc(NC(=O)c2cc(-c3ccc(Cl)cc3)nc3ccccc23)c(C(N)=O)c1C	Mdm2 MdmX PPI 73.3 | Mdm2-MdmX conf inactive | FLuc counter 76.2
CCOc1ccc(/C=N/NC(=S)Nc2c(C)cccc2C)cc1	Mdm2 MdmX PPI 51.5 | Mdm2-MdmX conf inactive
COc1ccc(NC(=O)c2ccc(Cl)c(S(=O)(=O)NCC3CCCO3)c2)c(OC)c1 (stereo not drawn)	none
CC(C)(C)S(=O)N1Cc2cc(C(=O)NCC(F)(F)F)nc(-c3cccc(-c4cccc(F)c4)c3)c2[C@@H]1CCO (stereo partly drawn)	none (no result: Beta cell apopt, CSC inhib, Calb FLC, Mdm2 MdmX PPI)
Fc1ccccc1N1CCN(C(c2ccnc3ccccc23)c2nnnn2-c2ccc3c(c2)OCCO3)CC1 (stereo not drawn)	none (no result: Beta cell apopt, CSC inhib, Calb FLC, Mdm2 MdmX PPI)
Cc1ccc(CNC(=O)CN2C(=O)CSc3ccc(S(=O)(=O)N4CCCCC4)cc32)cc1	none
Cc1ccc(C(=O)Nc2nc(C(N)Cc3ccc(C(F)(F)F)cc3)cs2)cc1 (stereo not drawn)	none (no result: Beta cell apopt, CSC inhib, Calb FLC, Mdm2 MdmX PPI)
COc1cc(/C=C2\SC(=S)N(CCC(=O)N3CCCCC3)C2=O)cc(OC)c1OC	Mdm2 MdmX PPI 68.2 (no result: CSC inhib) | Mdm2-MdmX conf 43.0 | FLuc counter 62.9
COc1cccc(C(NC(C)=O)c2ccc3cccnc3c2O)c1 (stereo not drawn)	Beta cell apopt 82, Calb FLC 80, Mdm2 MdmX PPI 82 | Mdm2-MdmX conf 80 | FLuc counter inactive

Screens (PubChem)
